# Experimental data published in PubChem BioAssay.
# Several values for one entry are separate records, joined by “and”; a condition that tells them apart may be missing. Identical values can stand only once. Activity calls are given as the source filed them. Cut-off read from the data, not from the text of the source, unless noted: active = inhibition above about 80%; inactive = the rest.
# Assays:
# [1] = sensitizers of A549 cells to miR-34 induction, primary screen, imaging, A549 dox-inducible miR-34, nuclei and caspase counts (AID 1347080;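 active = compounds whose cell count with miR-34 switched on is under 0.7 times the count with it off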); conditions: A549 miR-34 inducible, Hoechst nuclei count, 48 h
# [2] = survival rescue of mitochondrial mutant cells in low glucose, primary screen, MELAS cybrids, Rieske KO mouse fibroblasts, CellTiter-Glo (AID 1508586;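 active = mean z-score across replicates of 1.96 or higher in either the MELAS or the Rieske mutant cell line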;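 note: z relative to plate mean and SD of compound and empty wells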)
# [3] = LFS_MB_P medulloblastoma growth inhibition, cell-based, chromothripsis tumors, cisplatin or BGB combos (AID 1671449); conditions: LFS_MB_P medulloblastoma cells;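 note: cells exposed for 96 hours; 0% = vehicle DMSO and 100% = killing by high DMSO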
# [4] = HDN33 neuroblastoma growth inhibition, cell-based, chromothripsis tumors, cisplatin or BGB combos (AID 1671450); conditions: HDN33 neuroblastoma cells, stronger effect = higher value;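 note: cells exposed to compound for four days; 0% = vehicle DMSO and 100% = cell killing by high DMSO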
# [5] = ICB984 medulloblastoma cell growth inhibition, synergistic combos for chromothripsis tumors, cisplatin or BGB combos (AID 1671451; call rule not given here;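 note: cells exposed for 96 hours before readout; 0% = vehicle DMSO and 100% = killing by high DMSO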); conditions: ICB984 medulloblastoma cells, drug combinations, stronger effect = higher value
# [6] = LFS_MB_1R medulloblastoma cell growth inhibition, synergistic combos for chromothripsis tumors, cisplatin or BGB combos (AID 1671452); conditions: LFS_MB_1R medulloblastoma cells, stronger effect = higher value;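 note: cells exposed for 96 hours before readout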
# [7] = HTB85 osteosarcoma cell growth inhibition, synergistic combos for chromothripsis tumors, BGB or cisplatin IC20 combos (AID 1671453); conditions: HTB85 osteosarcoma cells, drug combinations, stronger effect = higher value;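 note: cells exposed for 96 hours before readout; 0% = vehicle DMSO and 100% = high DMSO killing control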
# [8] = CRL2098 osteosarcoma cell growth inhibition, synergistic combos for chromothripsis tumors, BGB or cisplatin IC20 combos (AID 1671454); conditions: CRL2098 osteosarcoma cells, drug combinations, stronger effect = higher value;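 note: cells exposed for 96 h before readout; 0% = vehicle DMSO and 100% = killing by high DMSO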
# [9] = HD-MB03 medulloblastoma cell growth inhibition, synergistic combos for chromothripsis tumors, BGB or cisplatin IC20 combos (AID 1671455; in the data active = inhibition above about 83%;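 note: 0% = vehicle DMSO and 100% = high DMSO as cytotoxic control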); conditions: HD-MB03 medulloblastoma cells, stronger effect = higher value
# [10] = UWB1.289 ovarian carcinoma cell growth inhibition, synergistic combos for chromothripsis tumors, BGB or cisplatin combos (AID 1671456); conditions: UWB1.289 ovarian carcinoma cells, stronger effect = higher value;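 note: cells exposed to compound for four days; 0% = vehicle DMSO and 100% = killing by high DMSO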
# [11] = LFS_MB_2R medulloblastoma cell growth inhibition, synergistic combos for chromothripsis tumors, cisplatin combos (AID 1671457); conditions: LFS_MB_2R medulloblastoma cells, stronger effect = higher value;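 note: cells exposed to compound for four days before readout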
# [12] = MDA-MB-436 breast carcinoma cell growth inhibition, synergistic combos for chromothripsis tumors, BGB or cisplatin combos (AID 1671458; call rule not given here;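 note: cells exposed for 96 hours; 0% = vehicle DMSO and 100% = killing by high DMSO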); conditions: MDA-MB-436 breast carcinoma growth inhibition, drug combinations, stronger effect = higher value
# [13] = UWB1.289_BRCA1 ovarian cancer growth, cell-based, BGB or cisplatin combinations (AID 1671459); conditions: UWB1.289 BRCA1 ovarian carcinoma, drug combinations, stronger effect = higher value
# [14] = human astrocyte viability loss, single and combined drugs, cytotoxicity control for chromothriptic childhood tumor combination screen, cell-based, BGB or cisplatin IC20 combos (AID 1671460); conditions: Human astrocytes, drug combinations, stronger effect = higher value;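 note: cells exposed to compounds for 96 hours before viability readout; 0% = vehicle and 100% = killing control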
# [15] = growth inhibition of BT084 medulloblastoma cells, cell-based, ICGC_MB145, cisplatin and BGB IC40 combos (AID 1671461); conditions: drug combinations, stronger effect = higher value;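 note: cells exposed to drugs for 96 hours; 0% = vehicle DMSO and 100% = high DMSO full killing control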
# [16] = growth inhibition of RCMB18 medulloblastoma cells, cell-based, cisplatin and BGB IC40 combos (AID 1671462); conditions: stronger effect = higher value;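 note: cells exposed to compound for four days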
# [17] = growth inhibition of CRL1545 osteosarcoma cells, cell-based, cisplatin and BGB IC20 combos (AID 1671464); conditions: stronger effect = higher value;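 note: cells exposed to compound for 96 hours before readout; 0% = vehicle DMSO and 100% = high DMSO killing control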
# [18] = measured here: combination with BGB IC40, at 0.05 µM
# [19] = measured here: with BGB IC20 combination, at 0.5 µM
# [20] = measured here: with cisplatin IC20 combination, at 0.5 µM
# [21] = measured here: combination with cisplatin, at 0.5 µM
# [22] = measured here: combination with cisplatin, at 5 µM
smiles,measurement,setting,value
CCCCN(Cc1ccc(C(=O)NO)cc1)C(=O)Nc1ccccc1,fold change,"[1]; stronger effect = lower value, cell number ratio, induced over uninduced",0.983 (inactive)
same,fold change,[1]; measured here: relative caspase fold change +Dox/-Dox,0.418
same,cell count,"[1]; measured here: total cells with miR-34 induction, stronger effect = lower value",4530
same,cell count,[1]; measured here: total cells without miR-34 induction,4600
same,z-score,"[2]; MELAS cybrid survival, CellTiter-Glo 48 h, stronger effect = higher value",-0.565 (inactive)
same,z-score,"[2]; Rieske KO mouse fibroblast survival, CellTiter-Glo 72 h",1.2
same,inhibition,"[3]; at 0.5 µM, stronger effect = higher value",-20% (inactive) and -3.97% (inactive)
same,inhibition,"[3]; measured here: combination with BGB IC20, at 0.005 µM",-3.67% and 7.55%
same,inhibition,"[3]; measured here: combination with BGB IC40, at 0.005 µM",4.04% and -3.84%
same,inhibition,[3]; [18],40.8% and 5.09%
same,inhibition,"[3]; measured here: combination with cisplatin, at 0.5 µM, stronger effect = higher value",-30.1% and 27.1%
same,inhibition,"[3]; measured here: combination with cisplatin, at 5 µM, stronger effect = higher value",80.5% and 81.8%
same,inhibition,"[4]; BGB combo, at 5 µM",53.8% and 40.9%
same,inhibition,[4]; at 0.5 µM,23.8% (inactive) and 15.6% (inactive)
same,inhibition,"[4]; cisplatin combo, at 5 µM",52.4% and 49.4%
same,inhibition,[4]; [19],24.6% and 6.38%
same,inhibition,[4]; [20],17.1% and 28%
same,inhibition,"[4]; single agent, at 5 µM",52.1% and 51.6%
same,inhibition,"[5]; BGB IC20 combo, at 0.005 µM",-10.6% and 8.62%
same,inhibition,"[5]; BGB IC40 combo, at 0.005 µM",-48.5% and 3.88%
same,inhibition,"[5]; BGB IC40 combo, at 0.05 µM",19.3% and 30.6%
same,inhibition,[5]; at 0.5 µM,-22.3% (inactive) and 1.78% (inactive)
same,inhibition,"[5]; cisplatin combo, at 0.05 µM",16.1% and 28.6%
same,inhibition,"[5]; cisplatin combo, at 0.5 µM",-41.9% and 10.4%
same,inhibition,"[5]; cisplatin combo, at 5 µM",-6.73% and -20.8%
same,inhibition,"[5]; measured here: 5 uM single agent, at 5 µM",-6.18% and 2.93%
same,inhibition,[6]; at 0.5 µM,-0.52% (inactive) and 4.37% (inactive)
same,inhibition,[6]; [18],-26.5% and -6.78%
same,inhibition,[6]; [21],3.43% and 2.01%
same,inhibition,[6]; [22],21.2% and 8.3%
same,inhibition,[7]; at 0.5 µM,19.9% (inactive) and 9.96% (inactive)
same,inhibition,"[7]; measured here: with BGB IC20, at 0.5 µM",8.29% and 2.56%
same,inhibition,"[7]; measured here: with BGB IC20, at 5 µM",37.9% and 32.7%
same,inhibition,"[7]; measured here: with cisplatin IC20, at 0.5 µM",24.2% and 15.2%
same,inhibition,"[7]; measured here: with cisplatin IC20, at 5 µM",61.3% and 51.1%
same,inhibition,"[7]; single agent, at 5 µM",64% and 41.2%
same,inhibition,[8]; at 0.5 µM,-11.3% (inactive) and -33.3% (inactive)
same,inhibition,"[8]; measured here: combination with BGB at IC20, at 0.5 µM",5.14% and -65%
same,inhibition,"[8]; measured here: combination with cisplatin at IC20, at 0.5 µM",14.3% and -15.5%
same,inhibition,[9]; at 0.5 µM,14.8% (inactive) and 3.61% (inactive)
same,inhibition,"[9]; measured here: combo with BGB at IC20, at 0.5 µM",8.17% and 6.08%
same,inhibition,"[9]; measured here: combo with cisplatin at IC20, at 0.5 µM",19.9% and -1.69%
same,inhibition,[10]; at 0.5 µM,11.9% (inactive) and 3.45% (inactive)
same,inhibition,"[10]; measured here: inhibition with BGB combination, at 0.05 µM",1.66% and 3.63%
same,inhibition,"[10]; measured here: inhibition with cisplatin combination, at 0.05 µM",-1.43% and -3.86%
same,inhibition,[11]; at 0.5 µM,-2.85% (inactive) and 5.34% (inactive)
same,inhibition,[11]; [21],10.6% and 13.6%
same,inhibition,[11]; [22],66.3% and 45%
same,inhibition,[12]; at 0.5 µM,2.63% (inactive) and 5.38% (inactive)
same,inhibition,"[12]; measured here: BGB combination, at 0.5 µM",-2.67% and 11.6%
same,inhibition,"[12]; measured here: BGB combination, at 5 µM",10.7% and 17.3%
same,inhibition,"[12]; measured here: cisplatin combination, at 0.5 µM",0.872% and -0.512%
same,inhibition,"[12]; measured here: cisplatin combination, at 5 µM",26% and 22.1%
same,inhibition,"[13]; BGB combination, concentration series, at 5 µM",53.9% and 55%
same,inhibition,[13]; at 0.5 µM,11.3% (inactive) and 5.83% (inactive)
same,inhibition,"[13]; cisplatin combination, concentration series, at 5 µM",64.1% and 65%
same,inhibition,[14]; at 0.5 µM,12.4% (inactive) and -2.38% (inactive)
same,inhibition,"[14]; measured here: combo with BGB IC20, at 0.5 µM",32.5% and 11.7%
same,inhibition,"[14]; measured here: combo with cisplatin IC20, at 0.5 µM",10.7% and -23.3%
same,inhibition,[15]; at 0.5 µM,4.6% (inactive) and 18.3% (inactive)
same,inhibition,"[15]; cisplatin combination, at 0.5 µM",19.3% and 17.8%
same,inhibition,"[15]; cisplatin combination, at 5 µM",71.8% and 68.9%
same,inhibition,"[15]; measured here: BGB IC40 combination 0.05 uM, at 0.05 µM",-5.38% and 25.6%
same,inhibition,"[15]; single agent, at 5 µM",45.6% and 57.8%
same,inhibition,[16]; at 0.5 µM,12.4% (inactive) and 19.2% (inactive)
same,inhibition,"[16]; cisplatin combo, at 5 µM",43.7% and 48.5%
same,inhibition,"[16]; measured here: BGB IC40 combination, at 0.05 µM",-4.7% and 0.072%
same,inhibition,[16]; [21],39% and 19%
same,inhibition,"[16]; single agent, at 5 µM",15.2% and 39.4%
same,inhibition,[17]; at 0.5 µM,-6.16% (inactive) and 6.99% (inactive)
same,inhibition,[17]; [19],-21.4% and 15.9%
same,inhibition,[17]; [20],1.44% and 0.349%
same,inhibition,"[17]; single agent, at 0.05 µM",-0.576% and -13%
same,inhibition,"[17]; single agent, at 5 µM",32.4% and 24.1%
